The record followed here is PubChem BioAssay (NCI).

About 79,000 compounds went through this panel and 15% of them were active in at least one assay; those are over-represented in the sample as a whole. Values without a mark were called inactive. Activity calls are given as the source filed them. No stated cut-off is given here; in the data, active means growth inhibition above about 70%; inactive means the rest.

The nature of assay [1]: NCI Yeast Anticancer Drug Screen. Data for the rad50 strain (AID 155).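 Further: 0% = growth of vehicle-only cultures of the same strain.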 As to conditions: S. cerevisiae rad50 strain growth inhibition, hits give high values. An outline of the steps:
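Readout: growth inhibition relative to vehicle-treated cultures. Compound exposure was carried out in a genetically defined yeast strain deficient in DNA damage repair.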

Assay [2] is described as follows: NCI Yeast Anticancer Drug Screen. Data for the mec2-1 strain (AID 157). Conditions: S. cerevisiae mec2-1 strain, hits give high values. An outline of the steps:
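Using mec2-1 yeast: add compound, measure growth, express inhibition versus vehicle-treated cultures.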

The nature of assay [3]: NCI Yeast Anticancer Drug Screen. Data for the sgs1 mgt1 strain (AID 161).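 Further: 0% = growth of cultures given vehicle only.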 Conditions: S. cerevisiae sgs1 mgt1 strain, hits give high values. The gist of the method:
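Yeast cells carrying a defined DNA-repair defect were exposed to test compounds. Growth inhibition was measured relative to vehicle-treated controls.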

Assay [4] can be described thus: NCI Yeast Anticancer Drug Screen. Data for the cln2 rad14 strain (AID 165).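 Further: 0% = growth equal to vehicle treated cultures.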 Conditions: S. cerevisiae cln2 rad14 strain, hits give high values. The gist of the method: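 Yeast strain cln2 rad14, bearing defects in cell cycle control and DNA repair, serves as the test system; values reflect growth inhibition compared with vehicle.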
The nature of assay [5]: NCI Yeast Anticancer Drug Screen. Data for the bub3 strain (AID 167). As to conditions: S. cerevisiae bub3 mutant strain, hits give high values. The gist of the method: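 Readout: yeast growth inhibition, expressed relative to vehicle-only wells. The test organism is a mutant strain from a panel with lesions in DNA repair or checkpoint genes.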
Assay [6] is described as follows: NCI Yeast Anticancer Drug Screen. Data for the mlh1 rad18 strain (AID 175). Conditions: S. cerevisiae mlh1 rad18 strain growth inhibition, hits give high values. An outline of the steps:
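Steps: expose repair-defective yeast to compound; measure growth; express inhibition against vehicle-treated controls.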

Setting [7] is: at 5.0 µM (retest, dose inferred, filed as 0.5).
The mark [8] stands for this setting: at 50.0 µM (retest, dose inferred, filed as 5.0).

For `CC(/C=C1\C(=O)N(C)C(CC(C)C(Cl)(Cl)Cl)C(=O)N1C)C(Cl)(Cl)Cl` (stereo not drawn), the growth inhibition in assay [1] (setting [7]) is 6%; in assay [1] (setting [8]), 78% (active); in assay [1] (at 50.0 µM), 62.8%; in assay [2] (setting [7]), 7%; in assay [2] (setting [8]), 74% (active); in assay [2] (at 50.0 µM) it was 30.8%. The growth inhibition is 4% in assay [3] (setting [7]); 76% (active) in assay [3] (setting [8]); 57.7% in assay [3] (at 50.0 µM); 25% in assay [4] (setting [7]); 74% (active) in assay [4] (setting [8]); 38.5% in assay [4] (at 50.0 µM). Moreover, the growth inhibition is 28% in assay [5] (setting [7]); 79% (active) in assay [5] (setting [8]); 36.2% in assay [5] (at 50.0 µM); 13% in assay [6] (setting [7]); 79% (active) in assay [6] (setting [8]); 70.7% (active) in assay [6] (at 50.0 µM).

For the molecule `CCCN1CSC(=S)N(CCC)C1`, the growth inhibition in assay [1] (setting [7]) was 41%; in assay [1] (setting [8]), 92% (active); in assay [1] (at 50.0 µM), 52.5%; in assay [2] (setting [7]), 48%; in assay [2] (setting [8]) it was 92% (active); in assay [2] (at 50.0 µM), 77% (active). Also, the growth inhibition in assay [3] (setting [7]) is 32%; in assay [3] (setting [8]), 99% (active); in assay [3] (at 50.0 µM), 80.5% (active); in assay [4] (setting [7]), 66%; in assay [4] (setting [8]), 98% (active); in assay [4] (at 50.0 µM), 32.1%. Further, the growth inhibition in assay [5] (setting [7]) was 34%; in assay [5] (setting [8]) it was 100% (active); in assay [5] (at 50.0 µM), 86.2% (active); in assay [6] (setting [7]), 37%; in assay [6] (setting [8]), 97% (active); in assay [6] (at 50.0 µM) it was 72.8% (active).

On to `O=C1/C(=C/c2ccccc2)CNC/C1=C\c1ccccc1`, for which the growth inhibition is -11% in assay [1] (setting [7]); 98% (active) in assay [1] (setting [8]); 98.7% (active) in assay [1] (at 50.0 µM); 26% in assay [2] (setting [7]); 97% (active) in assay [2] (setting [8]); 99.3% (active) in assay [2] (at 50.0 µM). Besides, the growth inhibition is -7% in assay [3] (setting [7]); 96% (active) in assay [3] (setting [8]); 95.2% (active) in assay [3] (at 50.0 µM); 10% in assay [4] (setting [7]); 98% (active) in assay [4] (setting [8]); 92.5% (active) in assay [4] (at 50.0 µM). Besides, the growth inhibition in assay [5] (setting [7]) was 6%; in assay [5] (setting [8]), 98% (active); in assay [5] (at 50.0 µM) it was 94.2% (active); in assay [6] (setting [7]), -4%; in assay [6] (setting [8]), 98% (active); in assay [6] (at 50.0 µM), 99.2% (active).

With `CCC[CH2][Sn]([CH2]CCC)([O]N(C)C(=O)c1ccc(Br)cc1)[O]N(C)C(=O)c1ccc(Br)cc1`, the growth inhibition in assay [1] (setting [7]) is 63%; in assay [1] (setting [8]) it was 98% (active); in assay [1] (at 50.0 µM) it was 89.5% (active); in assay [2] (setting [7]), 87% (active); in assay [2] (setting [8]) it was 99% (active); in assay [2] (at 50.0 µM) it was 90.2% (active). Also, the growth inhibition was 33% in assay [3] (setting [7]); 95% (active) in assay [3] (setting [8]); 92.8% (active) in assay [3] (at 50.0 µM); 27% in assay [4] (setting [7]); 98% (active) in assay [4] (setting [8]); 90.7% (active) in assay [4] (at 50.0 µM). Moreover, the growth inhibition in assay [5] (setting [7]) was 37%; in assay [5] (setting [8]), 97% (active); in assay [5] (at 50.0 µM), 90.7% (active); in assay [6] (setting [7]) it was 90% (active); in assay [6] (setting [8]) it was 98% (active); in assay [6] (at 50.0 µM) it was 90.5% (active).

Consider `c1ccc(CN2CCC3(CC2)SSC2(CCN(Cc4ccccc4)CC2)S3)cc1`, for which the growth inhibition in assay [1] (setting [7]) is 3%; in assay [1] (setting [8]), 16%; in assay [1] (at 50.0 µM), 53.7%; in assay [2] (setting [7]), 2%; in assay [2] (setting [8]), 23%; in assay [2] (at 50.0 µM) it was 23.4%. For the same molecule, the growth inhibition was 22% in assay [3] (setting [7]); 67% in assay [3] (setting [8]); 61.2% in assay [3] (at 50.0 µM); 4% in assay [4] (setting [7]); 8% in assay [4] (setting [8]); 68.3% in assay [4] (at 50.0 µM). In addition, the growth inhibition in assay [5] (setting [7]) was 5%; in assay [5] (setting [8]), 43%; in assay [5] (at 50.0 µM), 27.1%; in assay [6] (setting [7]) it was 6%; in assay [6] (setting [8]), 32%; in assay [6] (at 50.0 µM) it was 52%.

Take `O=C(OCC1OC(OCC(OC(=O)c2ccccc2)C(OC(=O)c2ccccc2)C(OC(=O)c2ccccc2)c2cnn(-c3ccccc3)n2)C(OC(=O)c2ccccc2)C(OC(=O)c2ccccc2)C1OC(=O)c1ccccc1)c1ccccc1` (stereo not drawn): the growth inhibition in assay [1] (setting [7]) is -6%; in assay [1] (setting [8]), -1%; in assay [1] (at 50.0 µM), 97.5% (active); in assay [2] (setting [7]), -14%; in assay [2] (setting [8]) it was -21%; in assay [2] (at 50.0 µM), 94.8% (active). Besides, the growth inhibition in assay [3] (setting [7]) was -1%; in assay [3] (setting [8]) it was -6%; in assay [3] (at 50.0 µM), 98% (active); in assay [4] (setting [7]), 6%; in assay [4] (setting [8]) it was 7%; in assay [4] (at 50.0 µM) it was 98.6% (active). In addition, the growth inhibition is -12% in assay [5] (setting [7]); 4% in assay [5] (setting [8]); 96.8% (active) in assay [5] (at 50.0 µM); -4% in assay [6] (setting [7]); -10% in assay [6] (setting [8]); 97.7% (active) in assay [6] (at 50.0 µM).
